These results are taken from PubChem BioAssay AID488969 (Vanderbilt High Throughput Screening Facility, 2010).

Molecules are shown by their SMILES. Whole data set: some 110,000 compounds, median “z-score” near -0.1, cut for the highest 2% near 2. This is one part of a sample in which the highest values are shown more often than they occur. The source made the active and inactive calls.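 Rule for the calls: active = z-score in the third read window above 3 or below -3; inactive = the rest.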

For this assay, the target named is Metabotropic glutamate receptor 8 (Rattus norvegicus) (UniProt P70579). The experiment in a line: mGluR8 Gi/Go-coupled signaling modulation – cell-based, rat, thallium flux, HTS, primary screen (AID 488969). The conditions noted are these: HEK293 rat mGluR8, GIRK (G protein-gated inwardly rectifying potassium channel) thallium flux, FluoZin2; at 10 µM; stronger effect = higher value; submaximal glutamate (EC20) added with thallium.
Sequence of Metabotropic glutamate receptor 8 (Rattus norvegicus) (P70579 whole entry, looked up): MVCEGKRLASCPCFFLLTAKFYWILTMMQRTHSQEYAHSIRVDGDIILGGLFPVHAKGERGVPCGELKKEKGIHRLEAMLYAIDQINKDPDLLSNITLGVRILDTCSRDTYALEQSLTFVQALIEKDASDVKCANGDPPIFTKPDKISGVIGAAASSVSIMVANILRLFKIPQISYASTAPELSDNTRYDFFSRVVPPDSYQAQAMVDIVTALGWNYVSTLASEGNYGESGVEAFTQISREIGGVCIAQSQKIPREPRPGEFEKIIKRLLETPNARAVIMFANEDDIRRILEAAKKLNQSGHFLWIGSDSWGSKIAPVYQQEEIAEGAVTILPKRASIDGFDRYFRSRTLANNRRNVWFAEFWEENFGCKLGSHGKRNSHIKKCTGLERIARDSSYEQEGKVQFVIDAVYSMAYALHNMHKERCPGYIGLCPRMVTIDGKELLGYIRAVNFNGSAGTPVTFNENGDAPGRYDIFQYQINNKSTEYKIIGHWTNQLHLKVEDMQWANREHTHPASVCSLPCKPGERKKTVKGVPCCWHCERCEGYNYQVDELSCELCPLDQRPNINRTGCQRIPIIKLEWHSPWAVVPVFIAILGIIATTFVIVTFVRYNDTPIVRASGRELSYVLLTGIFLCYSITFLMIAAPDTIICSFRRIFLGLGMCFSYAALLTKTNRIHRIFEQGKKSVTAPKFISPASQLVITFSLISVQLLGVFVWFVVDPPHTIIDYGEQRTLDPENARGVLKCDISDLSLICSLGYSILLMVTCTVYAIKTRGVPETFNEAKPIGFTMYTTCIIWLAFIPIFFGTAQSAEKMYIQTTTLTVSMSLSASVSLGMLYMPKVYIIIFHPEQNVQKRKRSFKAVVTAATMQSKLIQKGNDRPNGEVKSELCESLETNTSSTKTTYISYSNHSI
Turning to `CC(C)C(NC(=O)C1CCCCC1)C(=O)Nc1ccncc1` (stereo not given), the z-score was 0.244.
`COCCNS(=O)(=O)c1ccc(-c2ccc(C)cc2)cc1` yielded a z-score of -0.0903.
In turn, `CC(C)COC(=O)CCNc1n[nH]c(=O)[nH]c1=O` returned a z-score of 0.184.
For the compound `CCCN1CCC(NC(=S)Nc2ccc(C(=O)OCC)cc2)CC1`, the z-score is -0.26.
Under `O=C1C(Cl)=C(NCCCO)C(=O)c2ccccc21` stands -0.185; under `Cc1cc(OCCN2CCCCC2)nc2ccccc12`, 0.234; under `COc1ccccc1-n1c(SCC(=O)N2CCCCC2)nnc1-c1ccccc1O`, -0.514.
Under `N=C1/C(=C/c2cccs2)C(=O)N=C2SN=C(SCc3ccccc3)N12` stands 9.53 (active); under `O=C(CSc1nc2ccccc2[nH]1)N=Nc1c(O)[nH]c2ccccc12`, -0.572.
In the case of `CCOC(=O)C1=C(CSc2nc(-c3ccccc3)ccc2C#N)OC(N)=C(C#N)C1c1ccc(OC)cc1` (stereo not given) it was 0.0604; in that of `CCOc1ccc2c(c1)c(N=Nc1cccc(C(=O)O)c1)c(O)n2C`, -0.0674; in that of `COc1ccc(OC)c(NC(=O)C(Sc2ccccc2)c2ccccc2)c1` (stereo not given), 0.629.
Regarding `Cc1ccc(S(=O)(=O)N2CCN(S(=O)(=O)c3ccc(C)cc3)C2)cc1`, the z-score was -0.481.
In the case of `Cc1ccc(OCC(=O)N2CCc3ccccc32)cc1`, the z-score is -0.113.
In the case of `CC(C(=O)Nc1ccc([N+](=O)[O-])cc1)N1CCN(C/C=C/c2ccccc2)CC1` (stereo not given) it was -0.146.
`Cc1cc(-c2nn(-c3ccccc3)cc2/C=C2\SC(N)=NC2=O)ccc1OC(C)C` yielded a z-score of -0.0568.
In the case of `Cc1ccc(-c2ccc(CCC(=O)O)n2C(C)C)cc1` it was -0.00219; in that of `CCOc1cc2[nH]c(=S)n(CCN3CCCCC3CC)c(=O)c2cc1OCC` (stereo not given), 1.73; in that of `CN(C)CCNc1oc(COc2ccc(-c3ccccc3)cc2)nc1C#N`, 2.06.
Under `O=[N+]([O-])c1ccc(OCCN2CCCCCC2)cc1` stands 0.121.
Under `Cc1nn(C)c(C)c1S(=O)(=O)N(CC(=O)NC1CCCCCC1)c1ccc(C(C)C)cc1` stands -0.146.
Regarding `COc1ccc(S(=O)(=O)N2CCC(c3cc(-c4cccc5ccccc45)n[nH]3)CC2)cc1`, the z-score amounted to 2.15.
For the compound `Cc1sc2nc(C(C)C)nc(SCC(=O)NCc3ccco3)c2c1C`, the z-score is 17 (active).
In the case of `COc1ccc(NC(=O)COC(=O)C2CCCCC2)c([N+](=O)[O-])c1` it was 0.159; in that of `COc1ccc(-c2nnc(NC(=O)C3=COCCO3)o2)cc1`, 0.731; in that of `Cc1cccnc1NC(=O)Nc1cccs1`, -0.232.
In the case of `CC1(C)Cc2cccc(OCC(=O)Nc3cccnc3)c2O1` it was 0.958; in that of `CC(CN1CCN(C)CC1)OC(=O)c1ccc(Cl)cc1` (stereo not given), 1.05.
Under `O=C(NC1CCCC1)C(Cc1ccccc1)n1cccc1` (stereo not given) stands 0.182; under `CCOC(=O)C1(C(=O)OCC)CC1c1ccccc1` (stereo not given), -0.0513.
Regarding `Cc1occc1C(=O)Nc1ccccc1NC(=O)c1ccoc1C`, the z-score is 0.13.
In the case of `Cc1ccc(-c2cnc(SCC(=O)N3CCCc4ccccc43)n2C)cc1` it was -0.31; in that of `O=Cc1cccn1Cc1ccc(Cl)cc1Cl`, -0.152.
Under `N=c1c(C(=O)NCc2ccco2)cc2c(=O)n3ccccc3nc2n1CCc1ccccc1` stands 4.11 (active); under `CC12CCC(C(=O)N(NC(=O)c3ccccc3Cl)C1=O)C2(C)C` (stereo not given), 0.00342.
Under `COc1ccc(N2CCN(C(=O)CSc3nnc4n3C(C)(C)Cc3ccccc3-4)CC2)cc1` stands -0.642; under `Cc1cc(C)cc(NC(=O)Cn2cc3c(n2)CCCCC3)c1`, 5.95 (active).
`COC(=O)c1sc2nc(-c3ccco3)ccc2c1N` had a z-score of 2.53.
In the case of `CCc1ccccc1NC(=S)NCc1ccc2c(c1)OCO2` it was -0.0875; in that of `Fc1cccc(Cl)c1CSc1nnc(COc2cccc3cccnc23)o1`, -0.675.
In turn, `O=C(CCN1C(=O)c2ccccc2C1=O)Nc1ccc(-c2nc3ccccc3o2)cc1` returned a z-score of -0.0516.
As to `Cc1cccc(OCCn2c(S(=O)(=O)O)nc3ccccc32)c1`, the z-score stood at 0.0442.
In the case of `COc1ccc(C2c3c(oc4ccccc4c3=O)C(=O)N2c2ccccn2)cc1` (stereo not given) it was -0.221; in that of `O=C(NC(=S)N(CCCCO)C1CCCCC1)c1sc2ccccc2c1Cl`, 9.88 (active); in that of `C=CCOc1cccc(C2/C(=C(/O)c3ccccc3)C(=O)C(=O)N2CCN2CCOCC2)c1` (stereo not given), -0.193.
Under `CCC(=O)NC(NC(=S)Nc1c(C)n(C)n(-c2ccccc2)c1=O)C(Cl)(Cl)Cl` (stereo not given) stands -0.491.
Under `Cc1cc(C)cc(C(=O)NC(=S)Nc2ccc3c(c2)OCCO3)c1` stands -0.353; under `O=C(CSc1ncnc2sc3c(c12)CCCC3)N1CCC(c2noc3ccc(F)cc23)CC1`, 0.658.
As to `CCCC12CN3CCN(CC(C3)/C1=N\NC(=O)Nc1ccccc1)C2`, the z-score is -0.242.
Under `CCOC(=O)Cc1nnc(Nc2cccc(C)c2)c2ccccc12` stands -0.988; under `CCC(=O)NC(=S)Nc1ccc(NC(=O)COc2ccccc2)cc1`, 0.0565.
Under `CCOC(=O)c1c(C)n(-c2ccc(C)cc2)c2c(CC(C)=O)c(Br)c(OC)c(O)c12` stands -0.0818; under `CCN(CC)C(=O)c1cnn(-c2ccccc2)c1NC(=O)c1cccs1`, -0.27.
Regarding `Cc1cc(NC(=O)CSc2nc(C(C)C)nc3sc4c(c23)CCCC4)no1`, the z-score is -0.493.
In the case of `O=C(Nc1nnc(-c2cccs2)o1)c1cccc(F)c1` it was 4.44 (active); in that of `CCC(N1CCOC1=O)S(=O)(=O)c1ccc(C)cc1` (stereo not given), -0.148; in that of `O=C(CCS(=O)(=O)c1ccc(Br)cc1)Nc1cc(F)ccc1F`, -0.0256.
As to `Cc1cccc(NC(=S)NNC(=O)c2csc3c2CCCC3)c1`, the z-score is 14 (active).
`CC(=O)N1CN(C2CC(C)(C)NC(C)(C)C2)Cc2c1sc1c2CCCC1` displayed a z-score of 0.426.
As to `CN(C)CCSc1nc(-c2ccccc2)nc2c1COC(C)(C)C2`, the z-score was -0.143.
Under `CC(=O)Nc1ccc(Sc2ncccc2C(=O)Nc2cc(Cl)cc(Cl)c2)cn1` stands 0.0331; under `S=c1[nH]cnc2scc(-c3ccccc3)c12`, 13.1 (active); under `CCOc1cc2[nH]c(=S)n(CCCN(CC)CC)c(=O)c2cc1OCC`, -0.475.
In the case of `CCOC(=O)c1[nH]c(C)c(/C(O)=C2\C(=O)C(=O)N(CCN(C)C)C2c2ccc(C)o2)c1C` (stereo not given) it was -0.288; in that of `CCCOc1ccc(C(=O)Nc2cc(-c3nn4c(C)nnc4s3)ccc2C)cc1`, -0.185.
With `Cc1ccc(C)c(Nc2c([N+](=O)[O-])cc(C(=O)N3CC(=O)Nc4ccccc43)cc2[N+](=O)[O-])c1`, the z-score was 4.62 (active).
Under `CC1CN(S(=O)(=O)c2ccc(C(=O)Nc3nnc(-c4ccc5c(c4)CCCC5)o3)cc2)CC(C)O1` (stereo not given) stands 2.42; under `CCOc1cc2[nH]c(=O)n(CCCCC(=O)N3CCCCCC3)c(=O)c2cc1OCC`, 2.21; under `CCCNc1nc(N2CCOCC2)nc(N2CCOCC2)n1`, -0.0765.
Consider `O=C(O)C1CC=CCC1C(=O)NCc1ccc2c(c1)OCO2` (stereo not given), for which the z-score was -0.618.
